Screens (PubChem BioAssay)
Sm TGR block – S. mansoni TGR enzyme inhibition; Q962Y6; Potency, µM (series often up to 114 µM), hits mostly inhibitors; AID 485364; purified TGR, DTNB reduction, TNB absorbance 405 nm; 360,000 tested, 3% active; also: nearly all actives have a fitted effect of over 60% in size
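First, TGR (20 nM dispensed) and NADPH were mixed with compound. Second, a 15 min room-temperature incubation followed. Third, further NADPH and then DTNB were added to start the reaction. Finally, TNB absorbance was monitored kinetically.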
SARS PLpro yeast – inhibitors of SARS-CoV papain-like protease in yeast; Potency, µM (highest dose often 32.9 µM), usual class: activators; S. cerevisiae expressing SARS-CoV PLpro, growth rescue; 330,000 tested, 0.19% active; calls by dose curve; also: nearly all actives have a fitted effect of over 55% in size
Pf growth 96h – P. falciparum growth inhibition at 96 hours | P. falciparum luciferase reporter growth, 96 h | Potency, µM (highest dose often 28.7 µM), usual class: inhibitors | 320,000 tested, 6.9% active | AID 504834
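Two-generation exposure (96 h) targets delayed-death phenotype. Reporter parasites carrying integrated firefly luciferase, in red cells at 2% hematocrit and 0.05% parasitemia final, kept at 37 C, 5% CO2; luminescence loss indicates inhibition.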
AmpC no deterg – AmpC beta-lactamase inhibition without detergent; AmpC nitrocefin hydrolysis, absorbance 480 nm, 0.0001% Triton; Potency, µM (doses to about 57.1 µM), most hits filed as inhibitors; 330,000 tested, 0.52% active; P00811; also: nearly all actives have a fitted effect of over 20% in size
Target sequence (P00811 whole entry, looked up): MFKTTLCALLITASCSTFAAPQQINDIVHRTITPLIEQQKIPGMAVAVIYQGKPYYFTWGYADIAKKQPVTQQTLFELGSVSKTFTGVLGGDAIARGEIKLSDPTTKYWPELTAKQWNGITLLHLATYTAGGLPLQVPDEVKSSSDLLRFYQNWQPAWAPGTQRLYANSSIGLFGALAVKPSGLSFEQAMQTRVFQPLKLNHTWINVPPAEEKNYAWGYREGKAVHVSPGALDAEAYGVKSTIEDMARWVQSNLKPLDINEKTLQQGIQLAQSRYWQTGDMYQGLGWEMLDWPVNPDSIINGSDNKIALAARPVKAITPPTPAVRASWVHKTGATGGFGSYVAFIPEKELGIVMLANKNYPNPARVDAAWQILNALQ
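AmpC (5.3 nM in the dispensed reagent) in 20 mM phosphate pH 7.0 with 0.01% (detergent screen) or 0.0001% Triton X-100 was preincubated with compounds for 15 min at room temperature. Nitrocefin was then added from an 800 uM solution, and hydrolysis was followed at 480 nm.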
Pf growth 48h – P. falciparum growth inhibition at 48 hours (one generation) | P. falciparum luciferase growth in erythrocytes, 48 h | Potency, µM (titrated, usually from 28.7 µM), usual class: inhibitors | 310,000 tested, 5.9% active | AID 504832
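A one-generation exposure of luciferase-tagged malaria parasites in RPMI 1640/Albumax erythrocyte culture, 37 C and 5% CO2. Inhibition is inferred from decreased luminescence after adding detection reagent.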
AmpC detergent – AmpC beta-lactamase inhibition with detergent present; P00811; AmpC hydrolysis of nitrocefin, absorbance 480 nm, 0.01% Triton; Potency, µM (doses to about 114 µM), hits mostly inhibitors; 370,000 tested, 0.041% active; also: nearly all actives have a fitted effect of over 25% in size
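AmpC (5.3 nM in the dispensed reagent) in 20 mM phosphate pH 7.0 with 0.01% (detergent screen) or 0.0001% Triton X-100 was preincubated with compounds for 15 min at room temperature. Nitrocefin was then added from an 800 uM solution, and hydrolysis was followed at 480 nm.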
Large screens that a line does not name were inactive; ! = not active in a repeat. A selection: hits, their analogues and other compounds. The true share with any hit is near 12%. Unless noted, calls follow the shape of the dose curve; as a rule, active = well fitted curve in the direction sought with a large enough effect; inconclusive = small, poorly fitted or top-dose-only effect, or another doubt; inactive = no such curve, though single readings can be large; an effect the other way counts as inactive or inconclusive.

O=C(NCc1ccco1)C1CCN(C(=O)c2ccc([N+](=O)[O-])cc2)CC1	Sm TGR block 25µM
COc1cc(/C=N/N2C(=O)CSC2=S)ccc1O	Sm TGR block 5.62µM (no result: Pf growth 48h)
CCN(CC)S(=O)(=O)c1cnccc1N1CCN(c2cccc(Cl)c2)CC1	Pf growth 96h 2.9µM, Pf growth 48h 3.3µM
COc1cc(OC)c(OC)cc1CN1CCc2nc(Nc3ccc4c(c3)OCCO4)ncc2C1	Sm TGR block inconclusive (no result: SARS PLpro yeast, Pf growth 96h, AmpC no deterg, Pf growth 48h)
Cc1ccc2nc(CCl)[n+]([O-])c(-c3ccccc3)c2c1	Sm TGR block 4.5µM, Pf growth 96h inconclusive
NC(=O)c1cc(S(=O)(=O)N2CCN(c3cccc(Cl)c3)CC2)cs1	Pf growth 96h 1.2µM
Cc1cc(C(C)(C)C)cc(C)c1CCNC(=O)c1c(C)noc1C	Pf growth 96h 8.3µM, Pf growth 48h 13µM
O=C(COc1cccc2c1CCN(Cc1ccccc1F)C2=O)N1CCCCC1	Sm TGR block 89µM, Pf growth 96h inconclusive, Pf growth 48h inconclusive, AmpC detergent inconclusive
CC(C)Cn1c(C(C)C)nc([N+](=O)[O-])c1Sc1ccc(Cl)cn1	Pf growth 96h 9.3µM, Pf growth 48h 9.3µM, AmpC detergent inconclusive
COc1ccc(NC(=O)CSc2nnc(-c3ccccc3)n2Cc2ccco2)cc1OC	AmpC detergent inconclusive
Cc1cccc(-n2nc3c(c2NC(=O)c2ccco2)CS(=O)C3)c1C (centres undefined)	Pf growth 96h inconclusive
O=C(NC1CC(=O)N(c2ccc(F)cc2)C1)c1ccc(S(=O)(=O)N2CCOCC2)cc1 (centres undefined)	none (no result: SARS PLpro yeast, Pf growth 96h, AmpC no deterg, Pf growth 48h)
O=C(Nc1cc(F)ccc1F)N1CCC(CN2CCOCC2)CC1	none (no result: SARS PLpro yeast, Pf growth 96h, AmpC no deterg, Pf growth 48h)
CCOc1ccc(-n2cc(-c3ccccc3)c3c(N4CCN(c5ccccc5OC)CC4)ncnc32)cc1	none (no result: SARS PLpro yeast, Pf growth 96h, AmpC no deterg, Pf growth 48h)
CC(C)Oc1ccc(CNC(=O)Cn2ncn3nc(-c4cccs4)cc3c2=O)cc1	none (no result: SARS PLpro yeast, Pf growth 96h, AmpC no deterg, Pf growth 48h)
Nc1nc2ccc(O)cc2s1	Pf growth 96h 10.4µM
Cc1ccccc1NC(=O)CSc1c(C(C)C)cnc2c1c(=O)n(C)c(=O)n2C	none (no result: SARS PLpro yeast, Pf growth 96h, AmpC no deterg, Pf growth 48h)
Cc1ccc(NC(=S)N=Nc2c(O)n(C)c3ccc(S(=O)(=O)N4CCOCC4)cc23)cc1	Pf growth 96h inconclusive, Pf growth 48h 2.6µM
CCc1ccc(N(CC(=O)NCCc2ccccc2)C(=O)CCC(=O)Nc2ccccn2)cc1	none
Cc1cccc(NC(=O)c2ccccc2OCC(=O)c2ccccc2)c1	AmpC detergent inconclusive
COc1ccc(-c2nc(S(=O)(=O)c3ccccc3)c(N3CCC(C)CC3)o2)cc1	none (no result: SARS PLpro yeast, Pf growth 96h, AmpC no deterg, Pf growth 48h)
CCCCn1c(C)cc2c(c1=O)C1O[C@](c3ccc(OC)cc3)(Cc3cc(OC)c(OC)cc31)O2	Sm TGR block inconclusive, Pf growth 96h 1.5µM, Pf growth 48h inconclusive
Cc1nc(C(=O)N2CCc3c([nH]c4ccccc34)C2c2cc(F)ccc2F)cs1 (centres undefined)	Pf growth 48h 10µM
COC(=O)c1ccccc1NC(=O)c1cn2c3c(ccc(Cl)c3c1=O)OC(C)C2 (centres undefined)	none (no result: SARS PLpro yeast, Pf growth 96h, AmpC no deterg, Pf growth 48h)
Cc1cc(C2=NNC(=NCc3ccccc3)SC2)c(C)n1-c1c(C)n(C)n(-c2ccccc2)c1=O	Pf growth 96h inconclusive, Pf growth 48h 12µM
COc1ccc(-c2cn3cccnc3n2)cc1NC(=O)c1c(F)cccc1F	none (no result: SARS PLpro yeast, Pf growth 96h, AmpC no deterg, Pf growth 48h)
COc1ccccc1C(CNC(=O)c1cccc(S(=O)(=O)Nc2ccc(C)cc2)c1)N1CCCC1 (centres undefined)	Pf growth 96h 14.7µM, Pf growth 48h 13.1µM
CCOc1ccc(NS(=O)(=O)c2cc(OCC(N)=O)c(C)cc2Cl)cc1	Pf growth 96h 3.7µM, Pf growth 48h 1.5µM
COc1ccc(OCC(=O)NCCc2c[nH]c3ccccc23)cc1	none
O=C(NCc1ccc2c(c1)OCO2)C1CC(=O)N(CCc2ccc(F)cc2)C1 (centres undefined)	none
CCNc1nc(NCC)nc(N/N=C/c2ccc([N+](=O)[O-])o2)n1	Pf growth 96h 4.1µM (no result: Pf growth 48h)
